Lamin A splicing – qHTS Assay for Modulators of Lamin A Splicing. HeLa LMNA splicing GFP/RFP minigene ratio, 48 h. Potency, µM (series often up to 46.1 µM), without a hit: at the highest dose ratio change, negative = inhibition, usual class: inhibitors. 200,000 tested, 0.01% active; active = well fitted inhibition curve with a large enough effect in the signal ratio, with a control signal flat, not every such curve was filed as active; inconclusive = small, poorly fitted or top-dose-only effect, or effect the other way, or a change in a side signal; the % refers to the signal ratio; note: potency is the fitted concentration of half-maximal effect; % is set by controls: 0 for no effect and ±100 for the full control effect
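S3 HeLa stable clones carrying a lamin A-EGFP splicing minigene plus DsRed2 were seeded at 600 cells/well in Opti-MEM with 2% FBS, pin-dosed and incubated 48 h at 37°C. Acumen cytometry (488 nm) gave the GFP/RFP total-intensity ratio.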
G9a block – qHTS Assay for Inhibitors of Histone Lysine Methyltransferase G9a. 350,000 tested, 8.8% active. AID 504332, 2011. G9a H3K9 monomethylation, AlphaScreen, 2 h. Histone-lysine N-methyltransferase EHMT2 (Homo sapiens), Q96KQ7. Potency, µM (doses to about 102 µM), inactives show at the top dose activity, negative = inhibition, actives largely listed as inhibitors; note: potency is the fitted concentration of half-maximal effect; % is set by controls: 0 for no effect and ±100 for the full control effect; nearly all actives have a fitted effect of over 75% in size
Target sequence (Q96KQ7 913-1193 limits assumed): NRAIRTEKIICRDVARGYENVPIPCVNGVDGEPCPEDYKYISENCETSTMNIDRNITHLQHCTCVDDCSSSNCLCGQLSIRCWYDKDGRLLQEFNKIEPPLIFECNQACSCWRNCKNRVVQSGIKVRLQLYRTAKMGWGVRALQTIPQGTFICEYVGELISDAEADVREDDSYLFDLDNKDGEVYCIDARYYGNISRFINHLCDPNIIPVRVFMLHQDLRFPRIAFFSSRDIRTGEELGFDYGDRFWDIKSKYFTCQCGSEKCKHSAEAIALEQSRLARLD
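AlphaScreen detection with an anti-monomethyl H3K9 antibody quantified product after a 2 h room-temperature reaction containing 500 nM biotinylated H3K9 peptide, 20 µM SAM and 20 nM enzyme, which had been preincubated 15 min with compound.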
ALDH1A1 block – qHTS Assay for Inhibitors of Aldehyde Dehydrogenase 1 (ALDH1A1) | Purified ALDH1A1, NADH fluorescence, propionaldehyde substrate | Potency, µM (highest dose often 75.3 µM), for the others: top-dose activity, negative = inhibition, hits mostly inhibitors | 220,000 tested, 7.3% active | AID 1030, 2008; active = well fitted inhibition curve with a large enough effect, not every such curve was filed as active; inconclusive = small, poorly fitted or top-dose-only effect, or another doubt; inactive = no such curve, though single readings can be large or run the other way;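 note: potency is the fitted concentration of half-maximal effect; plate controls were no enzyme wells and a reference inhibitor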
Sfp inh – qHTS Assay for Inhibitors of Bacillus subtilis Sfp phosphopantetheinyl transferase (PPTase) | Biochemical Sfp PPTase activity, qHTS | Potency, µM, for the others: largest response in the series, negative = inhibition, usual class: inhibitors | 310,000 tested, 3.5% active;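 note: the enzyme is Sfp with the accession as filed and its product quenches rhodamine fluorescence; potency is the fitted concentration of half-maximal effect; 0% = enzyme reaction without inhibitor and -100% = no enzyme wells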
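Fluorescence-quenching assay: 15 nM Sfp-PPTase preincubated 15 min at room temperature with compound, then 5 uM rhodamine-CoA and 12.5 uM BHQ-2-labelled YbbR peptide added. Fluorescence (ex 525/em 598 nm) read at start and after 30 min; difference gives rate.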
miR-21 reporter – qHTS Assay for Modulators of miRNAs and/orActivators of miR-21. HeLa miR-21 FLuc reporter, luciferase, 48 h. Potency, µM (titrated, usually from 38.3 µM), inactives show at the highest dose activity change, positive = activation, usual class: activators. 340,000 tested, under 10 active. AID 2288, 2010;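 note: % of control where 0% means no effect; miR-21 action dims this reporter so a rising signal means less miR-21 action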
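Compounds were titrated across several concentrations (up to approximately 40 uM) and incubated 48 hours with HeLa miR-21-FLuc reporter cells (miR-21 target sequence downstream of FLuc, endogenous miR-21). Readout was firefly luciferase luminescence after lytic detection reagent.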
JMJD2E inh – qHTS Assay for Inhibitors of Human Jumonji Domain Containing 2E (JMJD2E); Lysine-specific demethylase 4E (Homo sapiens), B2RXH2; JMJD2E catalytic domain, FDH-coupled NADH fluorescence (FDH is formaldehyde dehydrogenase); Potency, µM (doses to about 57.1 µM), for the others: top-dose activity change, negative = inhibition, most hits filed as inhibitors; 230,000 tested, 1.6% active; active = well fitted inhibition curve with a large enough effect, not every such curve was filed as active; inconclusive = small, poorly fitted or top-dose-only effect, or another doubt; inactive = no such curve, though single readings can be large or run the other way;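 note: potency is the fitted concentration of half-maximal effect; 0% = wells with enzyme and -100% = buffer wells without enzyme; nearly all actives have a fitted effect of over 50% in size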
Target sequence (B2RXH2 1-337 limits assumed): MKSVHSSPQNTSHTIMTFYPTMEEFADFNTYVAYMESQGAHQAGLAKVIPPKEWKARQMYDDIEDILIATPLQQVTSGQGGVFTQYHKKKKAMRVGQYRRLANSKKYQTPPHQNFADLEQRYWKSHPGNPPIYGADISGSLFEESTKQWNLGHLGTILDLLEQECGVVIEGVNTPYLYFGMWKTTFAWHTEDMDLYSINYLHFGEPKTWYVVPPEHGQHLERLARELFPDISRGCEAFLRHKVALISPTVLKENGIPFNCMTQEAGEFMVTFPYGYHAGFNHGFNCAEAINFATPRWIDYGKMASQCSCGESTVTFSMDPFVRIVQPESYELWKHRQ
Starred values were filed as active, the others as inactive; ? = inconclusive; · = not tested or not shown; ! = not confirmed by another sample; [ ] = dose if it differs, or a comment. The list is not random: actives were taken first. Their share in the collection is about 13%. Unless noted, calls come from the whole dose curve; as a rule, active = well fitted curve in the direction sought with a large enough effect; inconclusive = small, poorly fitted or top-dose-only effect, or another doubt; inactive = no such curve, though single readings can be large; an effect the other way counts as inactive or inconclusive.

SMILES	Lamin A splicing	G9a block	ALDH1A1 block	Sfp inh	miR-21 reporter	JMJD2E inh
CCC(=O)Nc1cc(C(=O)O)ccc1S(=O)(=O)c1ccc(C)cc1	0.2%	44.7µM*	14.7%	1.8%	-2.7%	-23.0%
CN1C(=O)C(=Cc2cn(CC(=O)N3CCCC3)c3ccccc23)C(=O)N(C)C1=O	·	28.2µM*	·	7.3%	6.0%	·
COC(=O)C1C2c3ccccc3OC1(C)N=c1s/c(=C/c3cnn(C)c3)c(=O)n12 (stereo unspecified)	8.6%	17.2%[59 µM]	1.8%	25.8%	-4.2%	-23.0%
c1cc2c(cc1C1OC[C@@H]3C(c4ccc5c(c4)OCO5)OCC13)OCO2 (stereo partly specified)	-21.5%	·	4.0%	-4.0%	·	1.9%
N#Cc1ccc(CN2CCC3(CC2)CCN(C(=O)Oc2ccccc2)CC3)cc1	·	2.3%[12.7 µM]	7.6%	7.1%	·	·
CC(=O)C1C2c3ccccc3OC1(C)N=c1s/c(=C/c3cn(C)nc3C)c(=O)n12 (stereo unspecified)	5.2%	-42.5%	10µM*	14.4%	-9.7%	-5.7%
Clc1ccc(C(c2ccc(Cl)cc2)n2cc[n+](CC(OCc3ccc(Cl)cc3Cl)c3ccc(Cl)cc3Cl)c2)cc1 (stereo unspecified)	?	17.8µM*!	-10.4%	?	·	-25.4%
Cc1ccc(C(=O)N[C@@H](C)CN2C3=NC[C@H](Cc4ccccc4)N3C[C@H]2Cc2ccc(O)cc2)cc1Br	·	·	·	56.2µM*	?	-19.8%
CN(C)S(=O)(=O)c1ccc(Cl)c(NC(=O)COC(=O)CN2C(=O)C3CCCCC3C2=O)c1 (stereo unspecified)	-5.0%[46 µM]	-2.5%	?	19.8%	1.4%	-1.7%
CC(=O)O[C@H]1CC[C@H]2[C@@H]3CCC4=C[C@@H](C5SCCS5)[C@H](OC(C)=O)C[C@]4(C)[C@H]3CC[C@@]12C	·	·	-14.8%[13.5 µM]	·	·	·
CC(C)(C)N1C(=O)NC(=O)/C(=C\c2ccc3c(c2)CCN3CCCCl)C1=O	·	39.8µM*	·	?	5.3%	?
C=CCO[C@@H](Cn1ccnc1)c1ccc(Cl)cc1Cl	?	-4.0%[21.5 µM]	10.2%[20.9 µM]	-7.4%	·	-0.5%[25.5 µM]
CCCCCCCCCC[Si](C)(C)CCC(=O)NC(Cc1ccc(C)cc1)c1ccccc1 (stereo unspecified)	?	43.0%[59 µM]	5.3%	·	·	-2.0%
O=C(O)c1cccc([As]=[As]c2cccc(C(=O)O)c2)c1 (stereo unspecified)	·	·	-7.4%[13.5 µM]	·	·	·
CC1O[C@@H](O[C@@H]2C(O)C[C@H](O[C@@H]3C(O)C[C@@H](OC4CC[C@@]5(C)C6CC[C@]7(C)C(C8=CC(=O)OC8)CC[C@@]7(O)C6CC[C@@H]5C4)OC3C)OC2C)CC(O)[C@H]1O (stereo partly specified)	·	-13.0%[2.33 µM]	-7.5%	1.9%	·	-7.4%
CC[N@+]1(C)CCC[C@@H](OC(=O)C(O)(c2ccccc2)c2ccccc2)C1	?	13.7%[21.5 µM]	10.2%[20.9 µM]	9.5%	·	0.1%[25.5 µM]
COc1ccc(/C=C/C2=CCN(C)CC2)cc1	-13.9%[46 µM]	79.4µM*	25.1µM*	-0.2%	-37.9%	-5.7%
C=CCN1C(=O)/C(=C/c2cc(C)n(-c3cccnc3)c2C)C(=O)NC1=S	4.7%	?	?	-90.6%	0.5%	-1.9%
C[C@]12CC[C@H](O)C[C@H]1CCC1C2CC[C@]2(C)[C@@H](c3ccc(=O)oc3)C[C@H]3O[C@]132 (stereo partly specified)	·	-33.7%[12.7 µM]	·	0.4%	·	·
CN(C)c1ccc(/C=C/[N+](=O)[O-])cc1	?	70.8µM*	?	-8.7%	-1.4%	-2.1%
C=CC1CC=CCC1 (stereo unspecified)	·	·	22.4µM*	·	·	·
CCN(CC)S(=O)(=O)c1ccc(N=Cc2c(O)n(-c3ccccc3)c(=O)[nH]c2=O)cc1	1.2%	-3.8%[59 µM]	22.4µM*	-4.9%	-1.8%	-18.4%
COc1cc2c(cc1/C=C/[N+](=O)[O-])OCO2	?	?	?	-21.0%	?	-20.9%
O=C(CCCN1CCC2(CC1)C(=O)N(Cc1cccc(F)c1)CN2c1ccccc1)c1ccc(F)cc1	·	?	-4.2%	70.8µM*	·	-2.3%
CC(=O)C1(c2ccccc2)CCN(C(=O)C2CCC(=O)N(CCc3cccc(F)c3)C2)CC1 (stereo unspecified)	·	75.5%	·	18.7%	10.1%	·
SMILES	Lamin A splicing	G9a block	ALDH1A1 block	Sfp inh	miR-21 reporter	JMJD2E inh
CCN1C(=O)/C(=C/c2ccc3c(c2)CCN3CCCCl)C(=O)NC1=S	-10.6%	?	0.199µM*	44.7µM*	-3.6%	?
Cc1oc2ccc(OC(=O)N(C)C)cc2c1C(=O)OC(C)C	-11.7%	2.2%[59 µM]	-4.2%	4.8%	-1.2%	-4.1%
Cc1nc2ccc(Nc3nc4cc(S(=O)(=O)N5CCOCC5)ccc4o3)cc2s1	-1.5%	7.94µM*	3.55µM*	?	-29.0%	-26.7%
Cc1ccc2c(c1)N(CCC(=O)N1CCC3(CC1)OCCO3)C(=O)CO2	-3.1%	-33.1%	10µM*	3.9%	-7.3%	4.3%
CC1(C)N(O)C(c2ccc(C(=O)O)cc2)=[N+]([O-])C1(C)C	·	·	-4.0%	?	·	4.2%
CCn1nc(-c2ccccc2)nc2c(=O)n(C)c(=O)nc1-2	?	?	?	21.6%	?	28.2µM*
O=C1NCCN2CCCC12 (stereo unspecified)	2.9%	12.6µM*	?	14.4%	0.7%	?
C=CCN1C(=O)/C(=C/c2ccc(Br)s2)C(=O)NC1=S	·	3.16µM*	·	39.8µM*	?	·
Cc1nc2c(=O)n(C)c(=O)nc-2n(C)n1	?	-18.4%[59 µM]	-4.8%	-6.4%	?	2.1%
[Cl][Pt+2][Cl].[NH-]C1CCCCC1[NH-] (stereo unspecified)	·	10µM*	·	·	·	·
CC(=O)Oc1c2c(c(CC=C(C)C)c3c1C(=O)C1=CC4CC5C(C)(C)OC(C/C=C(\C)C(=O)O)(C4=O)[C@]15O3)OC(C)(CCC=C(C)C)C=C2 (stereo partly specified)	?	·	?	25.1µM*	·	-15.4%
Nc1ccccc1	·	·	-4.5%	·	·	·
CNc1ccc(C(=O)CC(O)CCC(C)C2OC(=O)CC(O)CC(=O)CC(O)CC(O)CC(O)CC(O)CC3(O)CC(O)C(C(=O)OC)C(CC(O[C@@H]4OC(C)C(O)C(N)C4O)/C=C/C=C/C=C/C=C/C=C/C=C/C=C/C2C)O3)cc1 (stereo partly specified)	·	7.3%[2.33 µM]	-4.2%	-14.3%	·	-4.4%
C=CCN1C(=O)/C(=C/c2ccc3c(c2)CCCN3CCC)C(=O)NC1=S	-4.5%	14.1µM*	1.26µM*	25.1µM*	-6.1%	?
C=CCc1ccc(O)c(OC)c1	-8.8%	11.8%[59 µM]	14.1µM*!	1.5%	·	1.4%
CCCn1c(C)cc(C=O)c1C	·	21.2%	7.08µM*	14.7%	-1.4%	-1.4%
O=[N+]([O-])/C=C/c1ccc2c(c1)OCO2	·	2.12µM*	·	·	·	·
CCC(C)N1C(=O)/C(=C\c2cc3c4c(c2)CCCN4CCC3)C(=O)NC1=S (stereo unspecified)	?	44.7µM*	0.316µM*	?	-1.4%	?
Cc1cccc(-n2c(O)c(C=Nc3ccc(S(N)(=O)=O)cc3)c(=O)[nH]c2=O)c1	·	-1.3%	-4.3%	-5.1%	2.5%	-10.8%

Assay outcomes: PubChem, National Center for Advancing Translational Sciences (NCATS)
